Screens from PubChem.
Compounds with a hit are over-represented: about 3.7% of the library has one in this group of screens.
Tb PYK inh = qHTS of Trypanosoma Brucei Inhibitors. Potency, µM (highest dose often 76.8 µM), for the others: at the top dose activity, negative = inhibition, hits mostly inhibitors. AID 624173, 2012. pyruvate kinase (Trypanosoma brucei), Q57TT1. TbPYK enzyme, Kinase-Glo Plus ATP luminescence, 45 min. 410,000 tested, 0.12% active; note: nearly all actives have a fitted effect of over 50% in size
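Activity of T. brucei pyruvate kinase was followed by Kinase-Glo Plus luminescence after the enzyme reacted 45 min at room temperature with 130 uM ADP (final) and substrate. Test compounds were added before ADP at multiple concentrations.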
FMDV antiviral = High Throughput Screening for Foot and Mouth Disease Virus Antivirals | AID 1159524, 2015 | 410,000 tested, 1.2% active | Potency, µM (doses to about 57.9 µM), for the others: at the highest dose activity change, negative = inhibition, most hits filed as inhibitors | FMDV antiviral cell-based qHTS; calls by dose curve; tested in HEK293T cells; note: read-out not given here; nearly all actives have a fitted effect of over 45% in size
RE007 growth inh = qHTS Assay for Inhibitors of the HIV-1 protein Vpr; S. pombe RE007 Vpr strain, BacTiter-Glo ATP luminescence, 24 h; 360,000 tested, 0.21% active; Potency, µM (highest dose often 92.2 µM), for inactives: at the highest dose activity change, negative = less growth, most hits filed as inhibitors; active = well fitted falling curve with a large enough effect; inconclusive = small, poorly fitted or top-dose-only effect; inactive = no such curve, though single readings can be large or run the other way; note: nearly all actives have a fitted effect of over 50% in size
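Fission yeast strain RE007, carrying one chromosomally integrated HIV-1 vpr copy, was seeded at OD 0.01 in PMG+AL medium with 23 nL pinned compound. After 24 h at 30 °C and 99% humidity, viability was read by BacTiter-Glo luminescence.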
Sm TGR block = qHTS Assay for the Inhibitors of Schistosoma Mansoni Peroxiredoxins; purified TGR, DTNB reduction, TNB absorbance 405 nm; Potency, µM (highest dose often 114 µM), for the others: at the highest dose activity change, negative = inhibition, hits mostly inhibitors; Schistosoma mansoni thioredoxin glutathione reductase (TGR), Q962Y6; 360,000 tested, 3% active; note: nearly all actives have a fitted effect of over 60% in size
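First, TGR (20 nM dispensed) and NADPH were mixed with compound. Second, a 15 min room-temperature incubation followed. Third, further NADPH and then DTNB were added to start the reaction. Finally, TNB absorbance was monitored kinetically.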
An asterisk follows results filed as active. Unless noted, calls come from the whole dose curve; as a rule, active = well fitted curve in the direction sought with a large enough effect; inconclusive = small, poorly fitted or top-dose-only effect, or another doubt; inactive = no such curve, though single readings can be large; an effect the other way counts as inactive or inconclusive. % is set by controls: 0 for no effect and ±100 for the full control effect; potency is the fitted concentration of half-maximal effect.

Cn1c(=O)n(C/C=C/c2ccccc2)c(=O)c2c1nc1n2CCN1c1ccc(F)cc1 was read as Tb PYK inh 6%, FMDV antiviral -2% and Sm TGR block -1%.
`COc1ccc(NC(=S)Nc2cccc(Cl)c2Cl)cc1OC` gave Tb PYK inh -3%, FMDV antiviral 15%, RE007 growth inh -4% and Sm TGR block 28µM*.
For O=C1C=C(N2CCOCC2)CCC1 the results were Tb PYK inh -1%, FMDV antiviral -10% and RE007 growth inh 9%.
CCc1ccc(-n2nc(C)c3c(C)cc(=O)n(CC(=O)Nc4ccc(OC)c(OC)c4)c32)cc1 was read as Tb PYK inh -5%, FMDV antiviral -8% and Sm TGR block -4%.
CC(=O)N[C@@H](C)C(=O)NCC1Cc2cc(C)cc(-c3cnccn3)c2O1 (stereo partly drawn) was read as FMDV antiviral -10%.
CC(C)(C)C(=O)C(Cl)C(=O)Nc1ccccc1 (stereo not drawn) was read as Tb PYK inh -9%, FMDV antiviral -9%, RE007 growth inh -42% and Sm TGR block 22µM*.
For Cc1ccc(C2C3CSCC=C3C(C#N)=C(N)C2(C#N)C#N)cc1 (stereo not drawn) the results were Tb PYK inh -10%, RE007 growth inh -10% and Sm TGR block inconclusive.
`O=C(NCC1CCCO1)c1nn2c(C(F)(F)F)cc(-c3ccc(Br)o3)nc2c1Br` (stereo not drawn) gave Tb PYK inh 1%, FMDV antiviral -26%, RE007 growth inh 9% and Sm TGR block 16µM*.
For COc1ccc(NC(=O)CCS(=O)(=O)c2nc(-c3ccc4c(c3)OCO4)cc(C(F)(F)F)n2)cc1 the results were Tb PYK inh 6%, FMDV antiviral -6% and Sm TGR block 79µM*.
`Cc1ccc2c(c1)c(=O)c(C(=O)c1ccc3c(c1)OCO3)cn2Cc1cccc(F)c1` gave Tb PYK inh -1%, FMDV antiviral 0% and Sm TGR block 10%.
COCCn1c(N/N=C(C)/C=C/c2ccccc2)nc2c1c(=O)[nH]c(=O)n2C was read as Sm TGR block 25µM*.
`CCOC(=O)C1CCN(C(=O)CSc2n[nH]c(-c3ccc(OC)cc3)n2)CC1` gave Tb PYK inh -4%, FMDV antiviral -14% and Sm TGR block -4%.
`COc1ccc(CCNC(=O)c2sc3nc4n(c(=O)c3c2C)CCCC4)cc1OC` gave Tb PYK inh -4%, FMDV antiviral 0% and Sm TGR block 35µM*.
For NCCCC[C@H](NC(=O)[C@@H]1CCCN1C(=O)[C@@H]1CSSC[C@H](NC(=O)CNC(=O)CNC(=O)CN)C(=O)N[C@@H](Cc2ccc(O)cc2)C(=O)N[C@@H](Cc2ccccc2)C(=O)N[C@@H](CCC(N)=O)C(=O)N[C@@H](CC(N)=O)C(=O)N1)C(=O)NCC(N)=O the results were Tb PYK inh -6%.
For Cn1c(=O)c2c(ncn2CC(=O)Nc2cccc(Cl)c2Cl)n(C)c1=O the results were Tb PYK inh 5%, FMDV antiviral -17% and Sm TGR block -4%.
For O=C(CC(Nc1ccc(Cl)cc1)C(=O)O)c1ccccc1 (stereo not drawn) the results were Tb PYK inh -19%, FMDV antiviral -10%, RE007 growth inh -16% and Sm TGR block 0.71µM*.
Nc1ccc(S(=O)(=O)c2cc(O)c3ccccc3c2O)cc1 was read as Tb PYK inh 11µM*, FMDV antiviral inconclusive and RE007 growth inh -4%.
Cn1nnnc1Sc1ncnc2scc(-c3ccc(C(F)(F)F)cc3)c12 was read as Tb PYK inh -9%, FMDV antiviral 11µM* and Sm TGR block -31%.
Screening O=C(O)CC(O)CC(O)/C=C/c1c(C2CC2)nc2ccccc2c1-c1ccc(F)cc1 (stereo not drawn) returned Tb PYK inh 3%.
Screening Cc1oc(-c2ccccc2F)nc1CS(=O)(=O)CC(=O)N1CCN(c2ccc(Cl)cc2)CC1 returned Tb PYK inh -4%, FMDV antiviral 16µM* and Sm TGR block -17%.
Cc1cccc(NC(=S)N/C(=N/S(=O)(=O)c2ccccc2)c2ccccc2)c1 was read as Tb PYK inh 6%, FMDV antiviral 26%, RE007 growth inh -21% and Sm TGR block inconclusive.
For COc1ccccc1NC(=O)CCCC(=O)OCC(=O)c1ccc(F)cc1 the results were Tb PYK inh -14%, FMDV antiviral -18%, RE007 growth inh -11% and Sm TGR block -4%.
